The source of these data is PubChem BioAssay AID1006 (Sanford-Burnham Center for Chemical Genomics, 2008).

The structures appear in SMILES notation. About 3,000 (1.5%) of roughly 200,000 compounds were called active.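 How the source made its calls: active means inhibition above about 50% when tested at 10 µM (limit read from the data); inactive means the rest.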 The entries come from a sample that favours actives as a whole.

The target in this assay is Luciferin 4-monooxygenase (Photinus pyralis) (UniProt P08659). The assay is described as follows: inhibition of purified FLuc reporter enzyme – biochemical, luminescence, ATPLite, artefact control for luciferase-based inhibitor screens, primary screen (AID 1006). The settings on record: ATPLite firefly luciferase biochemical luminescence, 10 min; at 10 µM; stronger effect = higher value. In general terms: ATP-based viability assays read luminescence as a measure of living cells.
Luciferin 4-monooxygenase (Photinus pyralis), sequence (P08659 whole entry, looked up): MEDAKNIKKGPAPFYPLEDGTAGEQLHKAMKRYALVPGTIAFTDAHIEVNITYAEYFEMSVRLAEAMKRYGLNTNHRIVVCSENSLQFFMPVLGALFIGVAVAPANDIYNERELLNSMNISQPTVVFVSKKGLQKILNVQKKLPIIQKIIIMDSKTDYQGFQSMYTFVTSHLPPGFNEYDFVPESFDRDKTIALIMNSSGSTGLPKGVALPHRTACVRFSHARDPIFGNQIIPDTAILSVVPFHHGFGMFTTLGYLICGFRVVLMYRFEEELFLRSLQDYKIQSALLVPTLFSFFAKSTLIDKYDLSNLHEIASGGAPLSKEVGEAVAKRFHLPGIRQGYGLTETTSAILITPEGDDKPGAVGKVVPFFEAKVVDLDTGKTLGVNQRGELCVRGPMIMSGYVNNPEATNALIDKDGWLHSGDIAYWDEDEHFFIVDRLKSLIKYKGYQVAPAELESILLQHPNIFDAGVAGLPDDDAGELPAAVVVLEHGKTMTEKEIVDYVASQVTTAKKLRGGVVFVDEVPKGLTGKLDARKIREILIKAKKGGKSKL
Broadly, the inhibition is the relative decrease from the control value, in per cent. As for `CC(=O)Nc1ccn(Cc2c(F)cccc2Cl)n1`, the inhibition was -2.9% (inactive).
The result for `COc1ccc(Cl)cc1NC(=O)Cn1nc(-c2ccc(C)cc2)n(C)c1=S` reads -5.1% (inactive); that for `O=C(Cc1cccs1)Nc1cccc(-c2nc3ccccc3[nH]2)c1`, -1.9% (inactive).
The result for `COc1ccc(C(=O)NNC(=O)c2cc(C)[nH]n2)cc1` reads -3.5% (inactive).
The result for `COc1ccc2nc(N3CCCC(O)C3)c(C#N)cc2c1` (stereo unspecified) reads 54.6% (active); that for `Cc1ccc(Oc2ccc3c(c2)C(=O)N(c2cccc4cccnc24)C3=O)cc1`, -5.2% (inactive).
As for `O=C(O)c1ccc(N/N=C/c2cn(-c3ccccc3)nc2-c2cccs2)cc1`, the inhibition is 92.2% (active).
The result for `CNC(=O)NC(=O)C(OC(=O)c1cccc(S(=O)(=O)N2CCCCC2)c1)c1ccccc1` (stereo unspecified) reads -3.2% (inactive); that for `COc1cc(NC(=O)COc2ccccc2Cl)ccc1NC(=O)C(C)C`, -2.5% (inactive).
On to `CCOC(=O)N1CCN(CC(=O)Nc2ccc(F)cc2)CC1`, for which the inhibition is -7.1% (inactive).
Consider `N/C(=N\OC(=O)CCc1ccccc1)c1ccc(Cl)cc1`, for which the inhibition was 0.8% (inactive).
For `Cc1ccc2cc3cc(C(=O)N4CCCCCC4)oc3nc2c1`, the inhibition is 69.5% (active).
With `Cc1cc(N/N=C/c2ccccc2F)c2ccccc2n1`, the inhibition was -7.5% (inactive).
Under `C1=C(CCNc2ncnc3c2cnn3-c2ccccc2)CCCC1` stands 10.5% (inactive).
As to `COc1ccc2nc(Nc3nc(-c4cc5ccccc5oc4=O)cs3)sc2c1`, the inhibition was 40.7% (inactive).
Under `OCCNCCOc1ccc(Cl)c(Cl)c1` stands 0.7% (inactive).
The result for `C=CCn1c(C)cc(C(=O)CN2C(=O)c3ccccc3C2=O)c1C` reads 57.4% (active); that for `CCCCC(NC(=O)c1cccc(Br)c1)C(=O)O` (stereo unspecified), 0.5% (inactive); that for `N#C/C(=C(\O)C(F)(F)F)c1nnc2n1CCCCC2`, -6.2% (inactive).
As to `Cc1ccsc1C(=O)OCC(=O)c1cc2ccccc2o1`, the inhibition was 1.6% (inactive).
Consider `CC(=O)n1c(C=Nc2ccccc2)c(O)c2ccccc21`, for which the inhibition is 61.6% (active).
Under `Cc1nn(C)cc1/C=N/NC(=O)c1sc2ccccc2c1Cl` stands 11.2% (inactive); under `O=C(/C=C/c1ccccc1)c1ccoc1`, 14% (inactive).
The result for `O=C(Nc1ccc2nccnc2c1)c1ccco1` reads 13% (inactive); that for `CC(C)NC(=S)NN=C1CCCCCCCCCCC1`, -6.7% (inactive); that for `O=C(CCCN1C(=O)/C(=C\c2ccco2)SC1=S)Nc1cccc2ccccc12`, -1.3% (inactive).
For `Cc1ccc(CN2C(=O)N/C(=C/c3cc(C)n(-c4ccccn4)c3C)C2=O)cc1`, the inhibition is 1.2% (inactive).
Under `O=C(CC1CCCCC1)NCc1ccc(F)cc1` stands -3.7% (inactive); under `CC(C)CC(=O)N/C(N)=N/c1nc2ccccc2s1`, 63.5% (active); under `Cc1nn(Cc2ccc(Cl)cc2)c(Cl)c1/C=N/NC(=O)c1cccnc1`, -5.5% (inactive).
As to `Cc1cc(NC(C)C)n2c(nc3ccccc32)c1C#N`, the inhibition is -2% (inactive).
Consider `c1ccc2sc(NN=C3CCCC3)nc2c1`, for which the inhibition was 62.8% (active).
Consider `O=c1oc2ccccc2cc1-c1cn(-c2ccccc2)c(=S)[nH]1`, for which the inhibition is 90.1% (active).
`COc1cc(NC(=S)NNC(=O)CC(C)C)c(OC)cc1Cl`: the inhibition is -8.4% (inactive).
The result for `CC(=O)c1cc(-c2ccccc2)n(CCC(=O)NC2CCCCCC2)c1C` reads -5.1% (inactive); that for `c1ccc(Nc2nc(N3CCOCC3)c3ccccc3n2)cc1`, 2% (inactive).
Under `CCCn1nc(Oc2nc(NC(C)C)nc(N(C)C)n2)ccc1=O` stands -7.4% (inactive); under `CCNC(=O)CCc1nc(-c2ccc(C(C)(C)C)cc2)no1`, 52.3% (active); under `O=C1N=C(N2CCCC2)S/C1=C\c1cccc(Br)c1`, -4.4% (inactive).
For `Cc1cc(C)c2nc(NC(=O)c3ccc4c(c3)OCO4)sc2c1`, the inhibition was -1.6% (inactive).
The result for `N/C(=N\OC(=O)CCC1CCCCC1)c1ccccn1` reads 71.2% (active).
The result for `CCCCOc1ccc(N(CC(=O)NC(C)C)C(=O)CCC(=O)Nc2ccccn2)cc1` reads -9.9% (inactive); that for `COc1cccc(OC)c1C(=O)NC(=S)NCc1ccco1`, -2.1% (inactive).
In the case of `CCc1ccccc1N1C(=O)C2C3CC(=O)C(c4ccccc43)C2C1=O` (stereo unspecified), the inhibition is -5.1% (inactive).
Under `CC(=O)Nc1ccc(S(=O)(=O)NCC(=O)OCc2cc(=O)oc3ccc4ccccc4c23)cc1` stands -3.3% (inactive).
As to `CSc1cc(C)[nH]c(=O)n1`, the inhibition is 0.8% (inactive).
The result for `COc1ccc(-c2ccnc(SCC(=O)N3CCOCC3)n2)cc1` reads -3.4% (inactive); that for `CC1CCN(C(=S)c2ccc(-c3ccc(Cl)cc3Cl)o2)CC1`, 3.9% (inactive).
As to `CCCC(=O)Nc1cccc(-c2cn3ccsc3n2)c1`, the inhibition is 40% (inactive).
`Cc1cccc(C)c1NC(=O)C1(C)c2cccc[n+]2CC(=O)N1Cc1cccs1` (stereo unspecified): the inhibition was 0.5% (inactive).
In the case of `O=c1c2ccccc2nc2n1C1(CCCCC1)Cc1ccccc1-2`, the inhibition is -6.3% (inactive).
The result for `CN1CCN(C(=O)CCc2nc(-c3ccc(Cl)cc3)no2)CC1` reads -4.7% (inactive); that for `CS(=O)(=O)Nc1cccc(-c2cn3ccccc3n2)c1`, 16.8% (inactive); that for `COc1ccc(NC(=S)N2CCCC(CO)C2)c(OC)c1` (stereo unspecified), -2.4% (inactive).
Consider `CCC1C/C(=C/c2cccs2)C(=O)/C(=C/c2cccs2)C1` (stereo unspecified), for which the inhibition was -5.8% (inactive).
As for `O=C1CC(c2ccccc2)=NN1c1ccc([N+](=O)[O-])cc1`, the inhibition is -2.5% (inactive).
The result for `c1cc(-c2nn[nH]n2)ccc1CN1CCCCC1` reads -3.9% (inactive); that for `Cc1ccc(-n2c(C)cc(/C=C(\C#N)C(=O)NCC3CCCO3)c2C)cc1` (stereo unspecified), 72.2% (active).
For `Cn1c(N)cc(-c2ccc(F)cc2)c(C#N)c1=O`, the inhibition is -3.4% (inactive).
For `CCOc1ccc(S(=O)(=O)Nc2nccs2)cc1`, the inhibition is -7.4% (inactive).
Regarding `O=C(N/N=C/c1coc2ccccc2c1=O)c1cc2ccccc2o1`, the inhibition was -6.6% (inactive).
For `CCOc1ccc(S(=O)(=O)N/N=C(\C)c2ccc(Cl)c(Cl)c2Cl)cc1`, the inhibition was 1.5% (inactive).
The result for `C/C(N)=C(/C#N)C(=O)COC(=O)c1cc(-c2ccc(C)cc2)nc2ccccc12` reads 12.9% (inactive); that for `COc1cccc(C(=O)Nc2ccc(N3CCCC3)cc2)c1`, 67.6% (active); that for `CCN(C(=O)COC(=O)c1cc(S(=O)(=O)N2CCc3ccccc32)ccc1OC)C1CCS(=O)(=O)C1` (stereo unspecified), -6.8% (inactive).
The result for `COc1ccc(C/C(N)=N/OC(=O)c2ccco2)cc1OC` reads -2.2% (inactive); that for `COc1cc(SC)ccc1C(=O)Nc1cc(C)ccn1`, 80.7% (active); that for `Cc1cccc(C)c1-n1c(C)cc(/C=C2\C(=O)NN(c3ccccc3)C2=O)c1C`, 13.6% (inactive).
Under `COc1ccc(NC(=O)c2ccc(C#CC(C)(C)O)cc2)cc1` stands 5.6% (inactive).
With `Cc1cccc(NC(=O)NC(=S)NC(=O)c2ccccc2)c1`, the inhibition was 12.7% (inactive).
The result for `COc1ccc(C2COC(=O)C2=N)c(NC(=O)c2ccccc2)c1` (stereo unspecified) reads -6.7% (inactive).
The result for `C=CCn1c(C)cc(C2=NNC(=NCC)SC2)c1C` reads 96.5% (active); that for `Fc1cccc(Cc2noc(CN3CCN(c4cnccn4)CC3)n2)c1`, -8.2% (inactive).
Turning to `CCOc1ccc(N2C(=O)CN(c3cccc4ccccc34)C2=S)cc1`, the inhibition was -3.3% (inactive).
`O=C(OC1CCOC1=O)c1ccc(-c2nc3ccccc3s2)s1` (stereo unspecified): the inhibition is 91.4% (active).
For `COc1ccc(NC(=O)Nc2ccc3nc(C)c(C)nc3c2)cc1`, the inhibition is -4.8% (inactive).
The result for `COc1cc(/C=N/NC(=O)c2ccccc2)ccc1OS(=O)(=O)c1ccccc1` reads -2.6% (inactive); that for `CC(NC(=O)Nc1ccc2c(c1)OCO2)c1ccncc1` (stereo unspecified), -4.9% (inactive).
The result for `O=C(Oc1ccccc1)c1ccc2nccnc2c1` reads 13.3% (inactive); that for `Cc1noc(NS(=O)(=O)c2ccc(N/C=C/C(=O)c3ccccc3)cc2)c1C`, -2.7% (inactive).
The result for `Cc1ccc(CN2CCN(Cc3cn(C)nc3-c3ccccc3)CC2CCO)o1` (stereo unspecified) reads -4.5% (inactive); that for `Cc1noc(C)c1/C=N/Nc1ccc2ccccc2n1`, 13.4% (inactive); that for `C/C(=N/NC(=O)CSc1ccccn1)c1ccc([N+](=O)[O-])cc1`, -6.6% (inactive).
`COc1cc(/C=N/Nc2nn3cnnc3c3ccccc23)cc(OC)c1OC`: the inhibition was 84.1% (active).
Under `O=C(c1cn(-c2ccccc2)nc1-c1cc2ccccc2oc1=O)N1CCOCC1` stands -8.2% (inactive).
Under `Cc1nnc(N/N=C/C2CC=CCC2)[nH]c1=O` (stereo unspecified) stands -4% (inactive); under `CCS(=O)(=O)C1=NSC2=NC(=O)/C(=C\c3cc(C)n(-c4cccc(OC)c4)c3C)C(=N)N21`, 12.2% (inactive).
Under `N=c1c2c(-c3ccccc3)c(-c3ccccc3)n(Cc3ccccc3)c2ncn1CCCO` stands -2.7% (inactive).
For `COc1ccc(NC(=O)Nc2cccc3cccnc23)cc1`, the inhibition is 65.4% (active).
As to `COc1cccc(/C=N/Nc2cc(C)nc(-c3ccccc3O)n2)c1O`, the inhibition is 9.6% (inactive).
For the compound `CCOc1ccc(/C=C(/NC(=O)c2ccccc2)C(=O)NCCC(=O)O)cc1`, the inhibition was -10.4% (inactive).
`COc1ccc(C(=O)Nc2ccccc2C(=O)N/N=C/c2ccccc2OC)cc1`: the inhibition was 97.8% (active).
The result for `Cc1ccc(NC(=O)CNCc2ccccn2)cc1S(=O)(=O)N(C)C` reads -1.9% (inactive); that for `CCOc1ccc(C(=O)Nc2cccc(SC)c2)cc1`, 62.1% (active); that for `CC(=O)Nc1ccccc1NC(=O)c1cc(C)cc(C)c1`, -8.5% (inactive).
On to `COc1ccc(NC(=S)N2N=CCC2c2ccccc2)cc1` (stereo unspecified), for which the inhibition was 65.3% (active).
Under `CC(C)(C)c1csc(NC2=NS(=O)(=O)c3ccccc32)n1` stands 77.2% (active).
The result for `CCN(c1ccccc1)S(=O)(=O)c1ccc2[nH]c(=O)[nH]c2c1` reads -6% (inactive); that for `Cc1ccc(C)c(Cn2nnc3c(=O)[nH]c(C(=O)Nc4ccc(F)cc4)nc32)c1`, -10.1% (inactive).
As for `COc1ccccc1/C=C/C1=NC(=C\N(C)C)/C(=O)O1`, the inhibition was 0.6% (inactive).
Consider `CC(CC(=O)C1C(C)C=CCC1(C)C)NNC(N)=O` (stereo unspecified), for which the inhibition is -6.1% (inactive).
